Source: PubChem BioAssay (NCATS)
Results filed as inconclusive are left out. Where a call stands in place of a potency, no number is given. Activity calls are given as the source filed them. The call rests on the fitted dose curve; in most records, active means well fitted inhibition curve with a large enough effect; inconclusive means small, poorly fitted or top-dose-only effect; inactive means no such curve, though single readings can be large or run the other way. Where a SMILES comes first, the peptide text is derived from it. The star is where a group is joined. AMC = Cc1cc(=O)oc2cc(N*)ccc12; Cbz = O=C(OCc1ccccc1)*

assay: Primary fluorescence-based thiol-reactive (MSTI) qHTS assay for identification of artifact compounds. (AID 1845221); details: MSTI thiol-reactivity probe, 1 h; series mostly up to 53.8 µM; further: nearly all actives have a fitted effect of over 65% in size;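 on activity change, negative = thiol reactive: thiol-reactive compounds lower the probe fluorescence signal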
Outline: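 One-hour, room-temperature, dark incubation of compound with 4 uM MSTI in PBS (pH 7.4, 2% DMSO) precedes a fluorescence read at 525 nm excitation, 598 nm emission; Hill-equation fitting yields concentration-response values.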
Potency means the concentration at half of the fitted maximal effect.

Row | Compound | Potency | activity change, negative = thiol reactive
1 | COC(=O)C1=COC(OC2OC(CO)C(O)C(O)C2O)C2C(COC(=O)/C=C/c3ccc(O)cc3)C(O)C(O)C12 (centres undefined) | 5.82 µM (active) | –
2 | Cc1oc(S(=O)(=O)N2CCCCC2)cc1NC(=O)Nc1ccccc1 | inactive | –
3 | CCC/C=C1\OC(=O)C2=C1CCC(O)C2O (centres undefined) | inactive | –
4 | Cc1ccc(COC(=O)N2CC[C@@H](CNc3ncccn3)[C@@H](F)C2)cc1 | inactive | –
5 | CC1(C)CC[C@]2(C(=O)O[C@@H]3O[C@H](CO)[C@@H](O)[C@H](O)[C@H]3O)CC[C@]3(C)C(=CCC4[C@@]5(C)C[C@@H](O)[C@H](O)[C@@](C)(CO)C5[C@H](O)C[C@]43C)C2C1 (some centres undefined) | inactive | –
6 | O=C(O)[C@H]1Cc2ccccc2CN1 | – | -3.73% [at 6.41 µM] (inactive)
7 | COC(=O)C1=CO[C@@H](O[C@@H]2O[C@H](CO[C@@H]3O[C@H](CO)[C@@H](O)[C@H](O)[C@H]3O)[C@@H](O)[C@H](O)[C@H]2O)[C@@H]2C(CO)=CC[C@H]12 | inactive | –
8 | COc1cc(Nc2nc3c(s2)CCCC3c2ccccc2)ccc1-n1cnc(C)c1 (centres undefined) | – | -6.96% [at 11.5 µM] (inactive)
9 | CC1=CC[C@@]2(C)CC[C@@](O)(C(C)C)[C@@H]2[C@@H](O)C1 | inactive | –
10 | C[C@@H]1O[C@@H](O[C@H]2[C@H](OC(=O)[C@]34CCC(C)(C)C[C@H]3C3=CCC5[C@@]6(C)C[C@@H](O)[C@@H](O)[C@@](C)(CO)C6[C@H](O)C[C@@]5(C)[C@]3(C)CC4)OC[C@H](O)[C@@H]2O)[C@H](O)[C@H](O)[C@H]1O[C@@H]1OC[C@@H](O)[C@H](O[C@H]2O[C@H](C)[C@@H](O)[C@H](O)[C@@H]2O)[C@H]1O (some centres undefined) | – | 381% [at 11.5 µM] (inactive)
11 | CC[C@H]1OC(=O)[C@H](C)[C@@H](O[C@H]2C[C@@](C)(OC)[C@@H](O)[C@H](C)O2)C(C)[C@@H](O[C@@H]2O[C@H](C)C[C@H](N(C)C)[C@H]2O)[C@](C)(O)C[C@@H](C)CN(C)[C@H](C)[C@@H](O)[C@]1(C)O (some centres undefined) | inactive | –
12 | COCCN1CCC(C(=O)NO)(S(=O)(=O)c2ccc(Oc3ccc(OC(F)(F)F)cc3)cc2)CC1 | inactive | –
13 | CCC(C)C(C(=O)O)N1Cc2c(OCC=C(C)C)c(C)c(OC)c(C(=O)O)c2C1=O (centres undefined) | inactive | –
14 | CC(C)=C1C[C@@]2(C)C(=CC1=O)CC[C@@H](O)[C@@H]2C | inactive | –
15 | CC1(C)CCC2(C(=O)O)C(O)CC3(C)C(=CCC4C5(C)CCC(OC6OC(CO)C(O)C(O)C6OC6OC(CO)C(O)C(O)C6OC6OCC(O)(CO)C6O)C(C)(C)C5CCC43C)C2C1 (centres undefined) | – | 154% [at 11.5 µM] (inactive)
16 | CC(C)=C1CC2[C@](C)(CC[C@@H](OC(=O)C3(C)OC3C)[C@@]2(C)O)CC1=O (some centres undefined) | inactive | –
17 | Cc1cc(=O)oc2cc(NC(=O)[C@H](CCC(=O)O)NC(=O)[C@H](CC(C)C)NC(=O)[C@H](CC(C)C)NC(=O)OCc3ccccc3)ccc12 (Cbz-Leu-Leu-Glu-{AMC}) | inactive | –
18 | C=C1CCC2C(C)(C(=O)OC)CCCC2(C)C1CCC1=CCOC1=O (centres undefined) | inactive | –
19 | O=C(O[C@@H]1O[C@H](CO)[C@@H](O)[C@H](O)[C@H]1O)c1ccccc1 | 23.8 µM (active) | –
20 | CC(=O)O[C@@H]1[C@H](OC(C)=O)C[C@@]2(C)C(CC[C@@H](C)[C@]23Cc2c(O)cc4c(c2O3)CN([C@@H](CCC(=O)O)C(=O)O)C4=O)C1(C)C (some centres undefined) | inactive | –
21 | CC(C)(C)NS(=O)(=O)c1ccc(-c2ccc3[nH]nc(N)c3c2)cc1 | 7.52 µM (active) | –
22 | N#Cc1cc(-c2n[nH]c(-c3ccncc3)n2)ccn1 | inactive | –
23 | CC(C)=CCC[C@](C)(O[C@@H]1O[C@H](CO)[C@@H](O)[C@H](O)[C@H]1O)[C@H]1CC[C@]2(C)[C@@H]1[C@H](O)CC1[C@@]3(C)CC[C@H](O)C(C)(C)C3[C@@H](O[C@@H]3O[C@H](CO)[C@@H](O)[C@H](O)[C@H]3O[C@@H]3O[C@@H](C)[C@H](O)[C@@H](O)[C@H]3O)C[C@]12C (some centres undefined) | – | 209% [at 11.5 µM] (inactive)
24 | CC(=O)OC1C(CO)OC(O[C@H]2[C@H](OC(=O)[C@]34CCC(C)(C)C[C@H]3C3=CCC5[C@@]6(C)CC[C@H](O[C@@H]7O[C@H](C(=O)O)[C@@H](O)[C@H](O[C@@H]8OC[C@@H](O)[C@H](O)[C@H]8O)[C@H]7O[C@@H]7O[C@H](CO)[C@H](O)[C@H](O)[C@H]7O)[C@@](C)(C=O)C6CC[C@@]5(C)[C@]3(C)C[C@H]4O)O[C@H](C)[C@H](OC3OC(C)C(OC4OCC(O)C(O)C4O)C(O)C3O)[C@@H]2O)C(O)C1O (some centres undefined) | – | 290% [at 11.5 µM] (inactive)
